This is a sample that favours compounds with a hit; in the whole collection about 8.1% have one here.
KB-3-1 cytotox: KB-3-1 parental cell cytotoxicity; KB-3-1 viability, CellTiter-Glo ATP luminescence, 72 h; Potency, µM (highest dose often 46.1 µM), hits mostly cytotoxic; hit rate 1.4% among 400,000; AID 1347075; note: nearly all actives have a fitted effect of over 60% in size
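KB-3-1 parental drug-naive adenocarcinoma cells in DMEM/10% FBS, incubated 72 h at 37 C with pin-transferred compounds across a concentration series. Viability by CellTiter-Glo luminescence; concentration-response curves fitted after normalization.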
KB-V1 cytotox: KB-V1 MDR subline cytotoxicity; KB-V1 MDR cells viability, CellTiter-Glo, 72 h; Potency, µM (highest dose often 46.1 µM), actives largely listed as cytotoxic; hit rate 3.4% among 400,000; AID 1347076; note: nearly all actives have a fitted effect of over 60% in size
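KB-V1 cells (P-gp-expressing MDR subline of KB-3-1) in phenol-red-free DMEM with 10% FBS were exposed to library compounds over a concentration series for 72 h at 37 degrees C. Viability read by CellTiter-Glo luminescence; concentration-effect curves fitted after normalization.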
ELG1 repair inh: blocks ELG1-dependent DNA repair in HEK293T cells. HEK293T ELG1-luciferase reporter, luminescence, 16 h; DNA damage induced by 5-fluorouridine. Potency, µM (series often up to 46.1 µM), actives largely listed as inhibitors. hit rate 2.3% among 330,000; note: nearly all actives have a fitted effect of over 55% in size
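Quantitative HTS, concentration-response format. 2,000 cells/well co-treated with 5-fluorouridine and compound, 16 hr in 5% CO2 at 37 °C; ONE-Glo luminescence read after 30 min.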
SW480 rerep: inducers of DNA re-replication in SW480 colon cancer cells; SW480 DNA re-replication, Hoechst DNA content imaging, 48 h; Potency, µM (titrated, usually from 46.1 µM), hits mostly activators; hit rate 1.8% among 340,000; AID 624297; note: nearly all actives have a fitted effect of over 55% in size
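SW480 cells exposed to compounds for 48 hr at 37 C, 5% CO2, then Hoechst-stained 40 min. Nuclear DNA content imaged by fluorescence scanning (405 nm excitation, 500-530 nm emission); re-replication scored as increased high-intensity nuclei.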
MCF10A rerep: DNA re-replication induction in MCF 10a cells. MCF 10A DNA re-replication, Hoechst nuclear intensity, 48 h. Potency, µM (top dose mostly 46.1 µM), actives largely listed as activators. hit rate 2.9% among 350,000; note: nearly all actives have a fitted effect of over 50% in size
Hits are given with their value; n = inactive; u = inconclusive; x = no result given; [ ] = remark or other dose. Calls come from the whole dose curve; as a rule, active = well fitted curve in the direction sought with a large enough effect; inconclusive = small, poorly fitted or top-dose-only effect, or another doubt; inactive = no such curve, though single readings can be large; an effect the other way counts as inactive or inconclusive.

SMILES | KB-3-1 cytotox | KB-V1 cytotox | ELG1 repair inh | SW480 rerep | MCF10A rerep
CC1CC(C)CN(C(=O)C2CCN(C(=O)Nc3ccccc3)CC2)C1 (stereo not given) | n | 21µM | n | n | n
COC(=O)c1[nH]c2cc(C)ccc2c1NC(=O)CN1CCOCC1 | n | n | n | n | n
CC(C)Cc1nc2sc3c(=O)[nH]cnc3c2c2c1CCC2 | n | 16µM | n | n | n
CCOc1ncccc1C(=O)Nc1cc(S(=O)(=O)N2CCCCC2)ccc1OC | n | n | n | n | n
COc1ccc(CC(=O)Nc2ccc(-c3nnc(-c4ccccc4)o3)cc2)cc1OC | n | u | u | n | n
CSc1nc2c(c(-c3ccc(O)cc3)c1C#N)CCC2 | u | n | n | n | 26µM
Cc1ccc(CN(Cc2ccc(C)o2)C(=S)NCC(=O)O)cc1 | n | n | u | n | n
c1ccc(Cc2nn3c(Cn4nnc5ccccc54)nnc3s2)cc1 | n | 23µM | n | n | n
CCOC(=O)[C@]12CCCC=C1N(Cc1ccco1)C(=O)[C@H](CC(=O)NCCCCc1ccccc1)C2 | u | 14.6µM | x | x | x
O=C(Nc1cccc([N+](=O)[O-])c1)c1ccc2ccccc2c1O | u | 4.1µM | u | n | u
CC(CNC(=O)CCCn1c(=O)c2cccn2c2cccnc21)c1ccccc1 (stereo not given) | n | u | x | x | x
CCCCOC(=O)c1ccc(NC(=O)c2cc3c(=O)n4cccc(C)c4nc3s2)cc1 | n | n | x | x | x
C=CCNc1nc(-c2cccs2)c(CC(=O)O)s1 | n | n | n | n | n
O=C(CSc1nnc(-c2ccco2)o1)N1c2ccccc2CCc2ccccc21 | n | u | 12µM | n | n
O=C1CN(S(=O)(=O)c2cc(C(F)(F)F)ccc2Cl)CCN1 | x | x | n | n | n
CC(Cc1nnc(N)s1)c1ccccc1 (stereo not given) | n | n | n | n | n
Cc1ccc[n+](C(C(=S)NCc2ccco2)=C([O-])c2ccccc2Cl)c1 | n | 21µM | x | n | n
O=C1/C(=C/c2ccccc2)Oc2cc(OC(=O)N3CCOCC3)ccc21 | n | 20.6µM | u | n | n
C/C(=N\Nc1ccc(C(=O)O)cc1)c1ccc2c(c1)Nc1ccccc1S2 | n | n | u | 8.2µM | 16µM
COC(=O)C/C(O)=C(/N=Nc1cccc(C(F)(F)F)c1)C(=O)OC | n | n | n | u | 5.8µM
CNC(=O)c1ccc(Nc2nc(-c3ccccc3)nc3ccccc23)cc1 | n | u | 14.6µM | n | u
CN(C)c1ccc(C=c2c3ccccc3n3c2c2c([n+]3C)CCCC2)cc1 | u | n | x | n | u
Cc1ccc2nc(N/N=C/c3ccccc3C#N)nc(-c3ccccc3)c2c1 | n | u | 20.6µM | u | 13µM
COc1ccc(C2CC(c3cccc(C(F)(F)F)c3)=NN2c2ccc(S(N)(=O)=O)cc2)cc1 (stereo not given) | u | u | n | u | u
COCCN1C(=O)c2ccccc2C1c1nnnn1Cc1ccccc1 (stereo not given) | n | u | x | x | x
SMILES | KB-3-1 cytotox | KB-V1 cytotox | ELG1 repair inh | SW480 rerep | MCF10A rerep
C/C(=N\NC(=O)c1c(Br)c(C)nn1C)c1ccc(NC(=O)c2ccoc2C)cc1 | n | n | n | n | n
CC1Cc2ccccc2N1CC(=O)Nc1ccc2c(c1)OCCCO2 (stereo not given) | n | n | n | n | n
CCC(C)(c1nnnn1-c1c(C)cccc1C)N(N=O)c1cccc(C(F)(F)F)c1 (stereo not given) | u | 16µM | n | u | n
Cc1sc(NC(=O)CSC2=NCCS2)nc1-c1ccccc1 | n | n | u | n | 8.9µM
CCC(=O)Nc1nn(C)c2nc3c(C)cccc3cc12 | n | n | n | 21µM | 6.5µM
Cc1cc2nn(-c3cccc4ccccc34)nc2cc1NC(=O)c1cccs1 | n | 16µM | n | n | n
Cc1cccc(C(=O)Nc2cc(S(=O)(=O)N3CCOCC3)ccc2N2CCCCC2)c1 | n | u | u | n | n
CC(C)Oc1ccc(CN2CCC2(C)C(=O)Nc2cnc3ccccc3c2)cc1 (stereo not given) | n | n | x | x | x
CCCn1nc(NC(=O)COC)c2cc3cccc(C)c3nc21 | n | n | n | n | n
CCn1nc(NC(=O)C(C)(C)C)c2cc3cccc(C)c3nc21 | n | n | n | u | 6.51µM
COc1ccc(OC)c(-n2c(N)c(C(=O)NCC3CCCO3)c3nc4ccccc4nc32)c1 (stereo not given) | n | n | 16.4µM | 16.4µM | 8.2µM
O=C(O)COc1ccc(/C=N/NC(=O)c2ccc(-c3csc(Nc4ccc(Cl)cc4)n3)cc2)cc1 | n | n | n | n | 9.2µM
OCCCN=C1CCCc2c1[nH]c1ccc(Cl)cc21 | 9.2µM | 1.5µM | n | n | u
CCCCOP(=O)(OCCCC)C(Nc1ccccc1)c1ccc2c(c1)OCO2 (stereo not given) | u | 7.3µM | u | n | u
Nc1ccc2nn(-c3cc([N+](=O)[O-])ccc3O)nc2c1 | n | n | n | n | n
O=[N+]([O-])c1ccc2nc(-c3ccccc3)cc(-c3ccccc3)c2c1 | n | n | n | n | n
Cn1c(=O)c2c(nc(N/N=C/c3ccc(OC(=O)c4ccco4)cc3)n2Cc2ccccc2Cl)n(C)c1=O | u | n | 16µM | n | n
CCn1cc(C(=O)NCCC(=O)OC)c(=O)c2cc3c(cc21)OCO3 | n | n | n | n | n
CC1(C)c2[nH]c3ccccc3c2C[C@@H]2C(=O)N(c3cc(F)ccc3F)C(=O)N21 | n | u | x | n | u
CCn1c(SCC(=O)Nc2nccs2)nnc1-c1ccccc1 | n | u | n | n | n
Cc1ccc(-n2c(C)cc(C(=O)CSc3n[nH]c(N)n3)c2C)cc1 | 21µM | n | u | n | n
CC1CCCC(C)N1C(=O)c1cc2ncc(CCCl)cn2n1 (stereo not given) | n | 21µM | n | n | n
CC(=O)c1ccc(NC(=S)NC(C)c2ccc(Cl)cc2Cl)cc1 (stereo not given) | n | 18µM | n | n | u
COc1ccc(-c2nnc(SCc3nnc(-c4ccccc4)o3)n2-c2ccccc2)cc1 | n | u | n | n | n
O=C(NNC(=O)c1ccccc1Cl)c1cccs1 | n | u | u | n | n
CCn1c(=O)c2cc(S(=O)(=O)NCCOc3ccccc3)ccc2n(CC)c1=O | n | n | n | n | n
Nc1nc(Sc2ccc([N+](=O)[O-])c3nonc23)c2[nH]cnc2n1 | 2.06µM | u | x | u | u
O=C(Nc1nccs1)c1ccc(S(=O)(=O)NCc2cccs2)cc1 | n | 18.4µM | 18.4µM | n | u
